# KDM5B inh – KDM5B demethylase inhibition; Q9UGL1; KDM5B demethylase, FDH-coupled NADH fluorescence (FDH is formaldehyde dehydrogenase); Potency, µM (doses to about 57.7 µM), most hits filed as inhibitors; 2.6% of 220,000 active; AID 1347165; active = well fitted inhibition curve with a large enough effect; note: 0% is about no effect; nearly all actives have a fitted effect of over 70% in size
# Target sequence (Q9UGL1 whole entry, looked up): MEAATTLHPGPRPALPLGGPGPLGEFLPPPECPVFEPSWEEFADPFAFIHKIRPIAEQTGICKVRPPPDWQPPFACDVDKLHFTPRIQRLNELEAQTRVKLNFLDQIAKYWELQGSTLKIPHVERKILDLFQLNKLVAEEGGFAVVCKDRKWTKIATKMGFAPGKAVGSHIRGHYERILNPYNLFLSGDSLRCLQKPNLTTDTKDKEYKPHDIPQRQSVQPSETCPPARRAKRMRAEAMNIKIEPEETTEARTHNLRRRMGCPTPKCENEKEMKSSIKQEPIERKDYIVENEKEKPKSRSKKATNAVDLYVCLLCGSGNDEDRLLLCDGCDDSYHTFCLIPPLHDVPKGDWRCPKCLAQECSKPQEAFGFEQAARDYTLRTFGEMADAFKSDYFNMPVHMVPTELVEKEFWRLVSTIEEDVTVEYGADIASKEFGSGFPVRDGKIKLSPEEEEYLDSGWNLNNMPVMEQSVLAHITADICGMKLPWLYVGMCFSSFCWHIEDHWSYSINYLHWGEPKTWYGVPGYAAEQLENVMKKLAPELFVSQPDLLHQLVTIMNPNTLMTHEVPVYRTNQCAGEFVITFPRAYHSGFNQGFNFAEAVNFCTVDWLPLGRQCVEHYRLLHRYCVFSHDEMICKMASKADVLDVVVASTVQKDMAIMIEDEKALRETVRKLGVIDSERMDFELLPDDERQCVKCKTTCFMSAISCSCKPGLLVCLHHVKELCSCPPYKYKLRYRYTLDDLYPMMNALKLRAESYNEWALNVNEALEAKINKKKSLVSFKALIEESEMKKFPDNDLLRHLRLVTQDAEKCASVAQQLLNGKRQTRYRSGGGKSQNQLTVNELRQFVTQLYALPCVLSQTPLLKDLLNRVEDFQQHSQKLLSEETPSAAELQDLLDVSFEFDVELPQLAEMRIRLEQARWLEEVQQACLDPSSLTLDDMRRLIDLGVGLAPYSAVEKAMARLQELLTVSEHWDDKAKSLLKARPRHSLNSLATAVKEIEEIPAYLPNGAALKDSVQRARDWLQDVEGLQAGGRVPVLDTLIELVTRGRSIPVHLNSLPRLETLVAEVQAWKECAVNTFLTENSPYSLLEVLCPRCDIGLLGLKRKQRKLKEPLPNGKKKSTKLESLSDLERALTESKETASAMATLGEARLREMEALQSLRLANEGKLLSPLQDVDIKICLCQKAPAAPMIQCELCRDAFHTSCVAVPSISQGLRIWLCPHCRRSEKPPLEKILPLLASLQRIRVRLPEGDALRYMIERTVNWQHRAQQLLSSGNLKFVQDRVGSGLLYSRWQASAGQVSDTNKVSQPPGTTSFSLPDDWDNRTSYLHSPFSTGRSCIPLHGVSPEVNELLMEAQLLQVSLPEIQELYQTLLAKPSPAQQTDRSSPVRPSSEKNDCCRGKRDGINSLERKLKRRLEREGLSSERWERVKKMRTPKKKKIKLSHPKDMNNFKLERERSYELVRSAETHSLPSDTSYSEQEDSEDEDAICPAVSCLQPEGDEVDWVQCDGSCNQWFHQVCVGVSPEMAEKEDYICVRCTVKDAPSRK
#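 Measured: NADH fluorescence change, 30 min, RT. System: KDM5BΔAP 200 nM final, H3K4me3 peptide, α-KG, Fe(II), ascorbate, NAD⁺ plus FDH, pH 7.5 HEPES. Compounds: titrated, 10 min pre-incubation with enzyme.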
# Numbers without * were called inactive; i = inactive. Only a selection was taken, and hits are over-represented in it overall. Potency is the fitted concentration of half-maximal effect.
SMILES,KDM5B inh
COc1ccc(CN2CCCC3(CC(c4ccccn4)=NO3)C2)cc1 (stereo not given),i
COc1ccc(S(=O)(=O)N2C[C@@H]3C[C@H](C2)c2ccc(NC(=O)c4ccc(C#N)cc4)c(=O)n2C3)cc1,i
COc1nccnc1NC1CCN(C(=O)Cc2c(C)noc2C)CC1,32µM*
CN1CCN(c2ccc3nnc(-c4cc(C(=O)N(C)Cc5ccccc5)ccn4)n3n2)CC1,i
Cc1c(CCC(=O)NC2CCCCCC2)c(=O)oc2cc(O)ccc12,i
COc1ccc(-c2ccc3nnc(CNC(=O)c4cccc(OC)c4)n3n2)cc1,28µM*
Cc1ccc(C(=O)Nc2ccc3oc(C)nc3c2)cc1,i
Cc1c(Cl)cccc1Nc1nc(N)c(C(=O)c2ccccc2F)s1,i
Cc1ccc(Nc2nc(-c3ccc(C)cc3C)cs2)cc1,i
CCOc1nccn2c(-c3ccc(CNC(=O)Cn4cnnn4)cc3)cnc12,40µM*
COCCN(Cc1ccco1)C(=O)Cn1nc(Cc2cccnc2)c2ccccc2c1=O,i
NC(=O)C1CCN(C(=O)C2CCN(S(=O)(=O)Cc3c(F)cccc3Cl)CC2)CC1,i
COC(=O)c1ccc2c(c1)nc1n2[C@@H](CNC2CCCCC2)COC1,i
Cc1ccc(NC(=O)NC2CCOc3ccccc32)cc1 (stereo not given),i
COc1ncc(-c2nccc3c(=O)cc(N4CCN(C)CC4)oc23)cn1,35µM*
O=Cc1ccc(-c2ccc(O)cc2)cc1,14µM*
COCc1noc([C@@H]2CC(F)(F)CN2C(=O)c2occc2C)n1,i
O=C1CC2(C(=O)Nc3c(Cl)cccc32)c2sc(C(=O)O)c(-c3ccccc3)c2N1 (stereo not given),i
Cc1ccc(C(=O)NCCCN2CCCC2)cc1,i
CCN1CCN(CCCN2CC3(CCN(c4ncccc4F)CC3)OC2=O)CC1,18µM*
CCn1ccc(C(=O)N2C[C@@H](COC)[C@H](c3nc(C)no3)C2)n1,i
O=C(N[C@@H]1CCOC[C@H]1OCCO)c1cccc(-c2ccco2)c1,28µM*
CCc1ccc(NC(=O)c2ccc(OCc3ccccc3)cc2)cc1,i
O=C(/C=C/c1ccc(-c2ccc(F)cc2)o1)N(C1CCCCC1)C1CCCCC1,i
CCc1ccc(-c2csc(-c3nc(-c4ccc(C)cc4)c(C)s3)n2)cc1,i
SMILES,KDM5B inh
O=C1CC(c2noc(-c3ccccc3F)n2)CN1C1CCCCC1 (stereo not given),i
CC(=O)Nc1cccc(C(=O)NCc2nnc3ccc(-c4ccccc4)nn23)c1,32µM*
CCN(CC)CCNc1nc2c(c(=O)n(C)c(=O)n2C)n1Cc1ccc(Cl)cc1Cl,i
N#CCCn1cc(C(=O)Nc2ccc(F)cc2)c(-c2cccs2)n1,i
CCC(C)c1ccc(NC(=O)COC(=O)c2cc(=O)c3ccccc3o2)cc1 (stereo not given),i
Cc1nc2cc(F)ccc2cc1C(=O)N1CCCC(C)CC1 (stereo not given),i
CC(C)NC(=O)c1nc(-c2ccsc2)c2ccccn12,112µM*
CN(C)c1cc(=O)c2ccnc(-c3ccc(F)c(Cl)c3)c2o1,35µM*
CCOC(=O)C1CCN([C@H]2CS(=O)(=O)C[C@@H]2S(=O)(=O)c2ccc(OCC)cc2)CC1,i
C=CCNC(=O)c1ccc(CNC(N)=O)cc1,i
COc1ccc(-c2noc(CC3CCN(C(=O)Cc4ccsc4)CC3)n2)cc1,i
COc1ccc(-c2cc(-c3ccc(N4CCOCC4)nc3)cn3cncc23)cn1,8.9µM*
COc1ccccc1NS(=O)(=O)c1ccc(-c2coc(C)n2)cc1,i
COCCN1CCN(C[C@@H]2C=C(C)[C@H](Cc3nnc(-c4cccnc4)o3)C[C@H]2C(C)C)CC1,i
Cc1nn2c(c1-c1ccccc1-c1ccccc1)N(C(=O)Cc1ccc3c(c1)OCO3)CCC2,i
C#CCNC(=O)C1=NOC2CN(S(C)(=O)=O)CC12 (stereo not given),i
COc1ccccc1C(=O)NC1CCN(c2cc(C(F)(F)F)ncn2)CC1,i
Cc1ccc(-c2n[nH]c(=O)c3ccccc23)cc1S(=O)(=O)N1CCC(C)CC1,i
Cc1nc(/C=C/C(=O)N(C)Cc2cccs2)cs1,i
COc1ccc(-c2cc(C(=O)NCCCN3CCOCC3)c3ccccc3n2)cc1OC,i
ClCCCNC1C2CC3CC(C2)CC1C3 (stereo not given),i
O=C(c1cnn2ccccc12)N1CCC(Cc2cccc(CO)c2)C1 (stereo not given),28µM*
O=C(COc1cccc(-c2nnc3n2CCCC3)c1)NCc1ccc(F)cc1,i
S=C(NCCc1ccc(Cl)cc1Cl)NCc1ccccc1,i
COc1cccc(N2CCN(C(=O)c3cc4cc(Cl)ccc4[nH]3)CC2)c1,i
SMILES,KDM5B inh
Cc1noc(C)c1-c1cc(-c2ccccc2F)cn2cncc12,35µM*
Cc1nc(-c2cccc(Cl)c2)n(CC(=O)Nc2ccc(C(F)(F)F)cc2)c(=O)c1CCO,i
Cc1nc2ncnn2c(N2CCCCCC2)c1Cc1ccccc1,i
c1cc(CN2CCNc3cc(-c4ccsc4)ncc3C2)ccn1,35µM*
CC(C)c1noc(C2CCCN(C(=O)C3(c4ccccc4)CC3)CCC(=O)NCC2)n1 (stereo not given),i
O=C(c1ccc(Cl)cc1)N1CCC(N2CCCCCC2=O)CC1,i
NC[C@H]1O[C@H](Cc2cc(-c3ccc(F)cc3)on2)CC[C@@H]1O,i
O=C(CCc1conc1-c1cccc(F)c1)NCC1CC1,i
O=C(COC(=O)c1ccccc1Sc1ccc(C(F)(F)F)cc1[N+](=O)[O-])NC12CC3CC(CC(C3)C1)C2,i
CN(C)CCNC(=O)CCC[C@@H]1[C@H]2CCCN3CCC[C@@H](CN1C)[C@@H]23,i
CC(C)Cc1cn(CC2CCCN(C(=O)c3n[nH]c4c3CCCC4)C2)nn1 (stereo not given),i
CCOCCCNC(=S)NCc1cccc(COCc2ccccc2)c1,i
CSc1ccc(/C=C2\N=C(c3ccc(C)cc3)OC2=O)cc1,i
CNCC(=O)NC1CCCN(c2ccc(C(F)(F)F)cn2)C1 (stereo not given),28µM*
Cc1noc(-c2ccc(OC3CN(C(=O)NC4CCCCC4)C3)cc2)n1,i
Fc1ccccc1OCC1CCCN(c2nccc(-c3cccnc3)n2)C1 (stereo not given),28µM*
O=C(NCCCN1CCCC1=O)c1ccc(-c2ccc(N3CCSCC3)nc2)cc1,i
Cc1ccccc1CC(=O)N1CCCn2cc(-c3cccc(C#N)c3)nc21,22µM*
CCc1ccc2oc(C(=O)N(Cc3ccccc3)C3CCS(=O)(=O)C3)cc(=O)c2c1 (stereo not given),i
CC(C)(C)c1ccc(-n2ncc3c2CCCC3NC(=O)Cc2n[nH]c(=O)[nH]2)cc1 (stereo not given),i
O=C(C1CC1)N1CCCN(C(=O)C2(c3ccccc3)CC2)c2ccccc21,i
COc1ccc(-c2cn(C)c(=O)n3cc(CN4CC[S+](=O)([O-])CC4)nc23)cn1,i
Cc1ccc(C(=O)NC2CCCN(c3ccc(C(F)(F)F)cn3)C2)cn1 (stereo not given),i
CCC(=O)N1CCC2(CC1)c1[nH]c3ccccc3c1CCN2C,i
COCc1cn(C[C@H]2C[C@@H](NCc3cccc4c3OCO4)[C@H](O)[C@@H]2O)nn1,i
COc1ccc(N2CC(c3noc(-c4ccc5c(c4)OCO5)n3)CC2=O)cc1 (stereo not given),32µM*
Cc1cc(C(=O)NCC2CCCCC2)c2ccccc2n1,i
COC[C@@H]1CN(C(=O)c2nn(C)c3ccccc23)C[C@H]1C(N)=O,i

# High-throughput results (PubChem BioAssay)
